# Data as given in PubChem BioAssay (EPA / NIEHS).
# Records with an inconclusive call do not appear. Activity calls are given as the source filed them. How the source made its calls: active means hit-call score of the fitted dose curve at least 0.9, where 1 is the maximum; inconclusive means response in the unintended direction; inactive means score below 0.9.
# How the values were obtained:
# [1] = TOX21_p53_BLA_p3_viability: Viability Assessment in the Tox21 HCT-116 p53 Agonism Beta-lactamase Assay, Phase 3 (AID 2283593);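 further: cells exposed to compound for 16 h before reading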
# In short: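 HCT116 cells, 4000/well, dosed 5 h after plating by pin transfer (217-fold dilution from DMSO stock) and incubated 16 h at 37C, 5% CO2. Viability read as ATP luminescence with CellTiter-Glo after 30 min at room temperature.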
# [2] = TOX21_p53_BLA_p4_viability: Viability Assessment in the Tox21 HCT-116 p53 Agonism Beta-lactamase Assay, Phase 4 (AID 2283597);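 further: hits lower the luminescence signal meaning cytotoxicity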
# In short: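 Viability is taken as cellular ATP: after 16 h compound exposure of HCT116 cells and a 2 h room-temperature CCF4-AM substrate step, CellTiter-Glo reagent is added and luminescence is measured 30 min later.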
# [3] = target: Cellular tumor antigen p53 (Homo sapiens) (UniProt P04637); assay: TOX21_p53_BLA_p5_ratio: Tox21 HCT-116 p53 Agonism Beta-lactamase Assay, Ratio, Phase 5 (AID 2283599)
# Cellular tumor antigen p53 (Homo sapiens), sequence (P04637 whole entry, looked up): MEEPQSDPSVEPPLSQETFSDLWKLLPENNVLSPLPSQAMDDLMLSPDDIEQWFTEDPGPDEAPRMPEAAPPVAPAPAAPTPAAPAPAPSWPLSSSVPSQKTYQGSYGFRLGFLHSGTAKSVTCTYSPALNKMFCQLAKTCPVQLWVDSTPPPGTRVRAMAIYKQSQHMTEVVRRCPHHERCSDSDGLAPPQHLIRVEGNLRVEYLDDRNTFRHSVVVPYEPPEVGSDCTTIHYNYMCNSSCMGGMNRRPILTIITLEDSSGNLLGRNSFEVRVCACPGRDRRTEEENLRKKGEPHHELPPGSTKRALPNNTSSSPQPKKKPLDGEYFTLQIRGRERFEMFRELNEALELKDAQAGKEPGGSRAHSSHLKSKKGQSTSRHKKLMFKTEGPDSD
# In short: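 HCT-116 p53-bla cells (4000/well) plated 5 h, dosed with compound (217-fold DMSO dilution) for 16 h at 37 C; CCF4-AM substrate 2 h at room temperature. Activity is the 460/530 nm emission ratio (405 nm excitation), fitted in gain-of-signal direction versus DMSO.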
# [4] = target: Cellular tumor antigen p53 (Homo sapiens) (UniProt P04637); assay: TOX21_p53_BLA_p4_ratio: Tox21 HCT-116 p53 Agonism Beta-lactamase Assay, Ratio, Phase 4 (AID 2283601)
# In short: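 HCT-116 p53 beta-lactamase reporter cells (4000/well) preincubated 5 h, then compound (217-fold dilution of DMSO stock) for 16 h at 37C. CCF4-AM substrate added 2 h at room temperature; 460/530 nm emission ratio fitted upward versus DMSO.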
# [5] = target: Cellular tumor antigen p53 (Homo sapiens) (UniProt P04637); assay: TOX21_p53_BLA_p3_ratio: Tox21 HCT-116 p53 Agonism Beta-lactamase Assay, Ratio, Phase 3 (AID 2283596)
# In short: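 Cells were seeded at 4000/well, rested 5 h at 37C, then dosed with DMSO compound solutions (217-fold dilution) for 16 h. CCF4-AM substrate was loaded for 2 h at room temperature, and the 460/530 nm emission ratio was fitted for gain of signal versus DMSO.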
# [6] = target: PGR (gene 5241) (UniProt P06401); assay: TOX21_PR_BLA_Followup_Antagonist_ratio: Tox21 HEK293 Progesterone Receptor (PR) Antagonism Beta-lactamase Follow-Up Assay, Ratio (AID 2283934);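 further: PR-UAS-bla HEK293T cells stimulated with 1 nM R5020 agonist for 16 hr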
# PGR (gene 5241), sequence (P06401 whole entry, looked up): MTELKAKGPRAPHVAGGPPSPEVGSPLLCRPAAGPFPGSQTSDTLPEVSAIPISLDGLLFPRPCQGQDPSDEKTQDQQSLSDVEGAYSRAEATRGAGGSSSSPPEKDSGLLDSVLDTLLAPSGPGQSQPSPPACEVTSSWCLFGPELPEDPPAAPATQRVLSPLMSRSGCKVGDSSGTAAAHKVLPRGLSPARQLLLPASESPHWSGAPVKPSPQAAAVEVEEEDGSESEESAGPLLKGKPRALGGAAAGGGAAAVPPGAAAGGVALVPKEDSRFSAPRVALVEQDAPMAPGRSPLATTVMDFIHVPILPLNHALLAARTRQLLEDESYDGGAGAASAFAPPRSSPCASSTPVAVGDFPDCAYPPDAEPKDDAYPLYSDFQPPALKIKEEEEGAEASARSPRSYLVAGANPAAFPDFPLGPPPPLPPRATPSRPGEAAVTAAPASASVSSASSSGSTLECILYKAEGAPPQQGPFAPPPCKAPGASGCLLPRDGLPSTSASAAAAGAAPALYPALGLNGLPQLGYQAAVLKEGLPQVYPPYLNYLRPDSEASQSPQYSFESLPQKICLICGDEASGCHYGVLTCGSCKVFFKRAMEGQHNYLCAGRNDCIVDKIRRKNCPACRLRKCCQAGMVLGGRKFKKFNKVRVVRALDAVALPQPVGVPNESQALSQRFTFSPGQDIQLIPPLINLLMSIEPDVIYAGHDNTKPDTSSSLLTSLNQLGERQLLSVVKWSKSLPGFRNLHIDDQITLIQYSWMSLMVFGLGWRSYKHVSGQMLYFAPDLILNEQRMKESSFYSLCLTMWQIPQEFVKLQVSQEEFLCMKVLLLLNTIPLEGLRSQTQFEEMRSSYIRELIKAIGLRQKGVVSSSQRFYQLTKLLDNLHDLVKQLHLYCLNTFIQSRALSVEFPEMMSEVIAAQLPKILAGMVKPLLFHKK
# In short: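 Readout is the blue/green (ch2/ch1) substrate cleavage ratio after 2 hours at room temperature, following 16 hr co-treatment of PR-bla HEK293T cells with compound and 1nM promegestone. Multiplexed CellTiter-Glo viability flags cytotoxicity; DMSO baseline.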
# [7] = TOX21_PR_BLA_Followup_Agonist_viability: Viability Assessment in the Tox21 HEK293 Progesterone Receptor (PR) Agonism Beta-lactamase Follow-Up Assay (AID 2283935);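 further: signal loss means lower viability so actives are cytotoxic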
# In short: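 Run multiplexed with the beta-lactamase FRET read, this endpoint measures ATP by CellTiter-Glo luminescence (30 min, room temperature). PR-UAS-bla HEK293T cells received compound 6 hr after plating and were then incubated 16 hr at 37C in 2% stripped serum.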
# [8] = TOX21_PR_BLA_Followup_Antagonist_viability: Viability Assessment in the Tox21 HEK293 Progesterone Receptor (PR) Antagonism Beta-lactamase Follow-Up Assay (AID 2283936);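 further: cells exposed to compound with R5020 agonist for 16 h; hits lower the luminescence signal meaning cytotoxicity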
# In short: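 PR-UAS-bla HEK293T cells in medium with 2% charcoal-stripped FBS were treated with compounds plus R5020 for 16 hr at 37C. After the beta-lactamase read, CellTiter-Glo was added to the same wells and luminescence read after 30 min at room temperature.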
# [9] = target: PGR (gene 5241) (UniProt P06401); assay: TOX21_PR_LUC_Followup_Antagonist: Tox21 HEK293 Progesterone Receptor (PR) Antagonism Luciferase Follow-Up Assay (AID 2283938);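 further: curve fitted upward as signal gain over DMSO baseline despite antagonist label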
# In short: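 A follow-up to the PR bla screen using HEK293-PR-A-luc cells, multiplexed with cell viability to flag cytotoxicity. Reporter luminescence after 16 h compound exposure was analysed relative to DMSO.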
# [10] = TOX21_p53_BLA_p5_viability: Viability Assessment in the Tox21 HCT-116 p53 Agonism Beta-lactamase Assay, Phase 5 (AID 2283600)
# In short: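 Viability is taken from cellular ATP content, measured by luciferase luminescence in the same wells after the beta-lactamase ratio read. Cells are seeded at 4000 per well and exposed to DMSO-dissolved compounds, diluted 217-fold, for 16 h.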
# [11] = TOX21_PR_LUC_Followup_Agonist_viability: Viability Assessment in the Tox21 HEK293 Progesterone Receptor (PR) Agonism Luciferase Follow-Up Assay (AID 2283941);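 further: loss of signal means cytotoxicity so actives lower viability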
# In short: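 Cytotoxicity counter-readout in the PR-A luciferase reporter line HEK293, with 16 h compound exposure at 37C after cells were cultured in charcoal-stripped serum. Cellular ATP quantified by CellTiter-Glo luminescence.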
structure (smiles),measurement,setting,value
O=C1C(=O)c2cccc3cccc1c23,outcome,[1],inactive
same,AC50,[2],33 µM (active)
same,outcome,[3],inactive
same,AC50,[4],9.63 µM (active)
CCC1COC(Cn2cncn2)(c2ccc(Cl)cc2Cl)O1 (stereo unspecified),outcome,[1],inactive
same,outcome,[5],inactive
same,outcome,[3],inactive
same,AC50,[6],60.3 µM (active)
same,outcome,[7],inactive
same,outcome,[8],inactive
same,AC50,[9],36.3 µM (active)
[Cl-].[Cl-].[Sn+2],outcome,[1],inactive
same,outcome,[2],inactive
same,outcome,[10],inactive
C=CCBr,outcome,[1],inactive
same,outcome,[5],inactive
same,outcome,[3],inactive
O=C1CC(=O)NC(=O)N1,outcome,[1],inactive
same,outcome,[2],inactive
same,outcome,[3],inactive
same,outcome,[4],inactive
CCCN(CCCl)c1c([N+](=O)[O-])cc(C(F)(F)F)cc1[N+](=O)[O-],outcome,[1],inactive
same,outcome,[10],inactive
Nc1cc(Cl)ccc1Cl,outcome,[1],inactive
same,outcome,[5],inactive
same,outcome,[2],inactive
same,outcome,[3],inactive
same,outcome,[10],inactive
same,outcome,[4],inactive
S=C=NCCc1ccccc1,outcome,[1],inactive
same,AC50,[5],59.3 µM (active)
same,outcome,[3],inactive
O=C([O-])c1ccccn1.O=C([O-])c1ccccn1.O=C([O-])c1ccccn1.[Cr+3],outcome,[1],inactive
same,outcome,[5],inactive
same,outcome,[3],inactive
same,outcome,[10],inactive
NC(=S)C(N)=S,outcome,[1],inactive
same,outcome,[5],inactive
same,outcome,[3],inactive
same,outcome,[10],inactive
CC[N+]1(C)CCCC(OC(=O)C(O)(c2ccccc2)c2ccccc2)C1 (stereo unspecified),outcome,[1],inactive
same,outcome,[5],inactive
same,outcome,[3],inactive
same,outcome,[10],inactive
CCCCCCC(=O)O[C@H]1CC[C@H]2[C@@H]3CC[C@H]4CC(=O)C=C(C)[C@]4(C)[C@H]3CC[C@]12C,AC50,[1],37 µM (active)
same,outcome,[5],inactive
same,outcome,[3],inactive
same,outcome,[10],inactive
same,outcome,[4],inactive
CCCCC1C(=O)NC(=O)N(C2CCCCC2)C1=O (stereo unspecified),outcome,[1],inactive
same,outcome,[2],inactive
same,outcome,[3],inactive
same,outcome,[10],inactive
same,outcome,[4],inactive
CC(=O)CC(c1ccc(Cl)cc1)c1c(O)c2ccccc2oc1=O (stereo unspecified),outcome,[1],inactive
same,outcome,[2],inactive
CCC(=O)O[C@@](Cc1ccccc1)(c1ccccc1)[C@@H](C)CN(C)C,outcome,[1],inactive
same,outcome,[5],inactive
same,outcome,[2],inactive
same,outcome,[3],inactive
same,outcome,[10],inactive
same,outcome,[4],inactive
C[C@]12CC[C@H]3[C@@H](CCC4=CC(=O)CC[C@@H]43)[C@@H]1CC[C@@H]2OC(=O)CCc1ccccc1,outcome,[1],inactive
same,outcome,[5],inactive
same,outcome,[4],inactive
same,outcome,[6],inactive
same,outcome,[7],inactive
same,outcome,[8],inactive
same,outcome,[9],inactive
same,outcome,[11],inactive
CC(C)=CCN1CC[C@]2(C)c3cc(O)ccc3C[C@H]1[C@H]2C,outcome,[1],inactive
same,outcome,[2],inactive
same,outcome,[3],inactive
same,outcome,[10],inactive
Cn1cc[n+](C)c1 (tested in a mixture with another compound),outcome,[1],inactive
same,outcome,[2],inactive
same,outcome,[10],inactive
CC(C)(C#N)C(C)(C)C#N,outcome,[1],inactive
same,outcome,[5],inactive
same,outcome,[2],inactive
same,outcome,[3],inactive
same,outcome,[10],inactive
same,outcome,[4],inactive
C[N+](C)(C)CCCl,outcome,[1],inactive
same,outcome,[5],inactive
same,outcome,[4],inactive
O=[N+]([O-])c1cccc2cccnc12,outcome,[1],inactive
same,outcome,[5],inactive
same,outcome,[3],inactive
same,outcome,[10],inactive
C1CS1,outcome,[1],inactive
same,outcome,[2],inactive
same,outcome,[3],inactive
Clc1ccc(C(Cl)(Cl)Cl)c(Cl)c1,outcome,[1],inactive
same,outcome,[5],inactive
same,outcome,[4],inactive
NC(=S)c1c(Cl)cccc1Cl,outcome,[1],inactive
same,outcome,[5],inactive
same,outcome,[2],inactive
same,outcome,[3],inactive
same,outcome,[4],inactive
CC1CC(CC2CCC(N)C(C)C2)CCC1N (stereo unspecified),outcome,[1],inactive
same,outcome,[2],inactive
same,outcome,[10],inactive
CC(=O)CCC(C)=O,outcome,[1],inactive
same,outcome,[2],inactive
same,outcome,[3],inactive
C1CCNCC1,outcome,[1],inactive
same,outcome,[5],inactive
same,outcome,[3],inactive
same,outcome,[4],inactive
C=CCN1CC[C@]23CCCC[C@H]2[C@H]1Cc1ccc(O)cc13,outcome,[1],inactive
same,outcome,[5],inactive
same,outcome,[2],inactive
same,outcome,[10],inactive
same,outcome,[4],inactive
